# Records with an inconclusive call do not appear. Entries that show only a call come without a potency. Unmarked numbers belong to inactive results. The source made the active and inactive calls. The call rests on the fitted dose curve; in most records, active means well fitted cell-killing curve with a large enough effect; inconclusive means small, poorly fitted or top-dose-only effect, or effect the other way; inactive means flat fitted curve, though single readings scatter.
# Test system: OV90
# Experiment: Primary qHTS to identify gynecologic anti-cancer compounds using libraries of approved drugs and bioactive compounds (AID 1345084); further: nearly all actives have a fitted effect of over 55% in size
# Conditions: Gynecologic cancer cell panel viability, ATPlite luminescence, 48 h; series mostly up to 57.5 µM
# Summary of the method: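 Cell viability after 48 h drug treatment, ATPlite luminescence readout; five doses.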
SMILES,"activity change, negative = cytotoxicity",Potency
CC1(C)CC[C@]2(C(=O)O[C@@H]3O[C@H](CO)[C@@H](O)[C@H](O)[C@H]3O)CC[C@]3(C)C(=CCC4[C@@]5(C)CC[C@H](OC6OC(C(=O)O)C(OC7OC(CO)C(O)C(O)C7O)C(O)C6O)C(C)(C)C5CC[C@]43C)C2C1 (stereo partly drawn),8.01% [at 11.6 µM],–
COc1cccc(CN(C(=O)CC(C)(C)C)C2CC(C(=O)N3CCNCC3)N(Cc3ccc4c(c3)OCO4)C2)c1 (stereo not drawn),–,inactive
C/C=C(/C)C(=O)OC1CC(C)(C)CC2C3=CCC4C5(C)CCC(OC6OC(C)C(OC7OC(C(=O)O)C(O)C(OC8OC(CO)C(O)C(O)C8OC8OC(CO)C(O)C(O)C8O)C7O)C(O)C6O)C(C)(C)C5CCC4(C)C3(C)C(OC(=O)/C=C/C=C/C=C/CCC)C(OC(C)=O)C12CO (stereo not drawn),-14.1% [at 6.55 µM],–
Cc1ccc(-c2c(-c3nn(C)c4ncnc(N5CC[C@H](N6CCCCC6)C5)c34)cnn2C)cc1,–,inactive
O=C(O)c1cc(O[C@@H]2O[C@H](CO)[C@@H](O)[C@H](O)[C@H]2O)ccc1O,–,inactive
Nc1nc(COC(=O)c2ccc([N+](=O)[O-])cc2)nc(Nc2ccccc2)n1,–,inactive
C[C@@H]1O[C@@H](O[C@H]2[C@H](O[C@H]3[C@H](O[C@H]4CC[C@@]5(C)C(CC[C@]6(C)C5CC=C5[C@@H]7CC(C)(C)C[C@@H](O)[C@]7(C)CC[C@]56C)[C@@]4(C)CO)O[C@H](C(=O)O)[C@@H](O)[C@@H]3O)O[C@H](CO)[C@H](O)[C@@H]2O)[C@H](O)[C@H](O)[C@H]1O (stereo partly drawn),7.08% [at 11.6 µM],–
COc1cc(CO)ccc1O[C@@H]1O[C@H](CO)[C@@H](O)[C@H](O)[C@H]1O,–,inactive
COC(=O)c1c(CC=C(C)C)c(OC2OC(CO)C(O)C(O)C2O)c2ccccc2c1OC1OC(CO)C(O)C(O)C1O (stereo not drawn),–,inactive
COc1ccc(C2(O)c3c(ccc4c3OC(C)(CCC=C(C)C)C=C4)NC(=O)C2OC)cc1 (stereo not drawn),–,inactive
Cc1ccc(C)c(NC(=O)CNS(=O)(=O)c2ccc3[nH]c(=O)oc3c2)c1,–,inactive
CO[C@H]1c2cc(C(C)C)c(O)c(O)c2[C@@]23CCCC(C)(C)C2[C@@H]1OC3=O (stereo partly drawn),–,inactive
COc1cc(C(C)=O)ccc1O[C@@H]1O[C@H](CO[C@@H]2OC[C@@H](O)[C@H](O)[C@H]2O)[C@@H](O)[C@H](O)[C@H]1O,–,inactive
COC(=O)c1[nH]c(=O)c2ccccc2c1-c1ccc[nH]1,–,inactive
CN[C@H](CNC(=O)N1CCC[C@@H]([C@@H](OCCNC(=O)OC)c2cccc(Cl)c2)C1)C[C@H]1CCCOC1,–,inactive
O=C(O)CCc1cc2ccoc2cc1O[C@@H]1O[C@H](CO)[C@@H](O)[C@H](O)[C@H]1O,–,inactive
CC(C)[C@@H](C(=O)O)N1Cc2c(cc(O)c3c2O[C@]2(C3)[C@H](C)CCC3C(C)(C)[C@H](O)[C@H](O)C[C@@]32C)C1=O (stereo partly drawn),–,inactive
CCOC(=O)CSc1nc2c(sc3ccccc32)c(=O)n1CCCN1CCCC1,–,inactive
CC1CCC2(C(=O)O)CCC3(C)C(=CCC4C5(C)CCC(O)C(C)(C(=O)O)C5CCC43C)C2C1(C)O (stereo not drawn),–,inactive
Cc1ccccc1N1CCN(S(=O)(=O)C[C@]23CC[C@H](C[C@@H]2NC(=O)[C@@H](N)CCS(C)(=O)=O)C3(C)C)CC1,–,inactive
C/C=C(\C)C(=O)OCC1OC(OCC2OC(OC3(CO)OC(CO)C(O)C3O)C(O)C(O)C2O)C(O)C(O)C1O (stereo not drawn),–,inactive
COc1ccc(/C=C/C(=O)O[C@@H]2[C@@H](OC(C)=O)[C@@H](OC(C)=O)[C@H](O[C@H]3[C@@H]4C=CO[C@@H](O[C@@H]5O[C@H](CO)[C@@H](O)[C@H](O)[C@H]5O)[C@@H]4[C@@]4(CO)O[C@@H]34)O[C@H]2C)cc1,–,inactive
CC1=C2C[C@@]3(C)[C@@H](CCC[C@@H]3C)C[C@@]2(O)OC1=O,–,inactive
COC(=O)/C=C/c1ccc(O[C@@H]2O[C@H](CO)[C@@H](O)[C@H](O)[C@H]2O)cc1,–,inactive
FC(F)(F)Oc1ccc(-c2ccc3nnc(C(F)(F)F)n3c2)cc1,–,inactive
C=C(C(=O)O)C1CC(OC(=O)CC(C)CC)C2(C)CCCC(=C)C2C1 (stereo not drawn),–,inactive
CC(C)(O)C1CC=C(C(=O)OC[C@H]2O[C@@H](OC(=O)C3=CCC(C(C)(C)O)CC3)[C@H](O)[C@@H](O)[C@@H]2O)CC1 (stereo partly drawn),–,inactive
N#Cc1ccc(C2CCCc3cncn32)cc1 (stereo not drawn),–,inactive
